FBW7 activator – human FBW7 E3 ligase activation, primary screen | AlphaScreen FBW7–phospho-cyclin E peptide binding, activator screen | normalized activity (activation), % at 26.1 µM | 650,000 tested, 0.13% active | Q969H0; in the data active = normalized activity above about 1.9%;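 note: purified mutant Fbw7 with reduced substrate affinity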
MITF primary – human MITF inhibition, primary screen; AlphaScreen MITF homodimerization, bead proximity signal; 650,000 tested, 0.91% active; inhibition, % at 2.6 µM; O75030; AID 1259374; in the data active = inhibition above about 50%;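 note: 0% = vehicle wells with protein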
GPR151 activ – activators of human GPR151; PathHunter beta-arrestin GPR151 cells, luminescence; Q8TDV0; activation, % at 11.2 µM; 650,000 tested, 1% active; in the data active = activation above about 4.9%;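 note: 0% = median of compound wells and 100% = cells with positive control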
Target sequence (Q8TDV0 whole entry, looked up): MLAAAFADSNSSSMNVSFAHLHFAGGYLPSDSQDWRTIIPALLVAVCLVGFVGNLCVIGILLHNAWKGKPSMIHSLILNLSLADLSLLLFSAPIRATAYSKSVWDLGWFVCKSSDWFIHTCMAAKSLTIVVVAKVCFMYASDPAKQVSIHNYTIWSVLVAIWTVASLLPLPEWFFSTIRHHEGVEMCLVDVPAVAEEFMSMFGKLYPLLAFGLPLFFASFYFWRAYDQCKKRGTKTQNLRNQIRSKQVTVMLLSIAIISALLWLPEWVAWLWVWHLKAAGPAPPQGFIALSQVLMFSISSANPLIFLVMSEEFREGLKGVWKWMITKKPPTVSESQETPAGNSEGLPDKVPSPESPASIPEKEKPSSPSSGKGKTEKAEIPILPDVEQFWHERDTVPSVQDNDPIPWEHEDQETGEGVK
TEAD-YAP block – TEAD-YAP interaction inhibition. HEK-TIYL cells, TEAD-Gal4/YAP UAS-luciferase luminescence. inhibition, % at 9.12 µM. 640,000 tested, 1.4% active; in the data active = inhibition above about 32%;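 note: 0% = median of test compound wells and 100% = reference inhibitor wells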
Starred values were filed as active, the others as inactive. Most compounds without a hit are left out; they make up all but 3.5% or so of the library.

SMILES	FBW7 activator	MITF primary	GPR151 activ	TEAD-YAP block
CC(=O)OCCCN1C(=O)c2ccccc2C1=O	0.0	-5.5	1.7	-2.2
CCOCCn1c2c(c3ccccc31)=NC1C=CC=CC1N=2 (stereo not drawn)	2.7*	7.6	-1.1	-25.9
Cc1ccc(S(=O)(=O)Nc2ccccc2C(=O)Nc2nc3ccc(Br)cc3s2)cc1	0.1	-16.4	1.4	54.8*
CCOc1ccc(OCCOCCN2CCOCC2)cc1	0.4	49.3	-1.5	2.6
O=C(Nc1ccc2[nH]ncc2c1)[C@H]1CCCN1C(=O)C(O)c1ccc(Cl)cc1 (stereo partly drawn)	-0.3	4.8	-0.7	-1.3
O=C(Nn1c(SCc2cccc([N+](=O)[O-])c2)nc2ccccc2c1=O)c1ccccc1	0.1	9.2	1.9	-34.9
CCN1CCN(C(c2cccs2)c2ccc3cccnc3c2O)CC1 (stereo not drawn)	-0.5	18.4	0.9	87.6*
O=C(NC1CCCCC1)NC1(C(=O)NCCCN2CCOCC2)CCCCC1	1.9*	11.2	-0.4	3.0
CCOC(=O)COc1cccc2c(=O)n(CC(=O)Nc3cccc(F)c3)ccc12	0.2	-8.9	-0.6	-2.1
O=C(NC1CCCCC1)NC1CCN(Cc2nnnn2Cc2ccco2)CC1	-0.2	-13.0	-1.4	0.0
N#Cc1ccc(-c2nc(-c3c(F)cccc3F)no2)cc1	0.5	9.2	1.9	-16.1
COc1cc(Nc2nc(NCCN3CCOCC3)c3ncn(-c4ccccc4)c3n2)cc(OC)c1OC	0.5	6.6	-0.1	41.9*
CCOc1cc(CN2CCN(Cc3ccccc3OC)CC2)ccc1OC	0.0	28.8	2.5	3.3
CCOc1ccc(NC(=O)N2CCCC2C(=O)Nc2cccc(NC(C)=O)c2)cc1 (stereo not drawn)	0.5	0.5	-1.0	-1.2
O=C(CCC(=O)Nc1ccccc1Br)N/N=C/c1ccc([N+](=O)[O-])cc1	0.5	10.7	0.4	2.6
CCc1nn(CC(=O)NCCCN2CCCCC2CC)c(=O)c2cc3sc(C)cc3n12 (stereo not drawn)	-0.1	-0.2	-0.3	-0.9
Nc1c(C=C2C=CC(=O)C=C2)c(=O)nc2sc(N3CCOCC3)nn12	-0.2	4.6	-0.2	2.6
CCOc1ccc(NC(=O)c2ccc(F)c(S(=O)(=O)N3CCCc4ccccc43)c2)cc1	0.7	14.9	0.0	43.1*
COc1cc([N+](=O)[O-])ccc1N/C=C/C(=O)c1ccc(C)o1	-0.2	1.4	1.7	35.1*
CC(=O)c1ccccc1-c1ccc2c(c1)CC(CNC(=O)c1ccc3c(c1)OCCO3)O2 (stereo not drawn)	-0.3	-21.2	0.9	36.6*
CCC(=O)N1CCc2cc(-c3nc(NC(C)=O)sc3C)ccc21	0.1	7.3	0.6	80.0*
COc1cccc(/C=N/NC(=S)Nc2cccnc2)c1	-0.1	-0.2	2.2	-22.7
O=C(C1CCN(c2ccc(N3CCOCC3)nn2)CC1)N1CCc2ccccc2C1	0.3	11.2	1.3	4.1
CCNC(=O)/C(C#N)=C/c1c(Oc2cccc(C)c2C)nc2ccccn2c1=O	-0.1	-9.6	-4.3	41.7*
CCN(CC)S(=O)(=O)c1ccc(-c2csc(=Nc3ccc(F)cc3)n2CCO)cc1	-0.2	21.9	1.2	45.8*
SMILES	FBW7 activator	MITF primary	GPR151 activ	TEAD-YAP block
COc1cccc(O)c1O	-0.3	89.5*	-1.7	43.3*
COc1ccc(C)cc1-n1c(C)cc(/C=C2/C(=N)N3C=CSC3=NC2=O)c1C	0.7	14.5	-1.5	51.2*
O=C(N/N=C/c1cc([N+](=O)[O-])ccc1O)c1ccccc1[N+](=O)[O-]	-0.9	68.9*	-0.3	7.4
CC(C)C(OC(=O)c1ccco1)C(=O)NCc1ccccc1 (stereo not drawn)	-0.3	-4.6	0.8	59.1*
CCC(=O)Nc1cc(-c2nc3cc(C(C)C)ccc3o2)ccc1Cl	0.2	-2.6	-0.3	45.7*
COc1cccc(Cn2c(=O)n(CCCCC(=O)NC3CCCCC3)c(=O)c3ccccc32)c1	-0.1	-14.6	-1.3	1.2
Cc1nnc(SC(=O)N2c3ccccc3Sc3ccccc32)s1	-0.3	7.2	0.2	60.6*
CS(=O)(=O)C1=NN2C(=N)/C(=C\c3ccc(SCc4ccco4)o3)C(=O)N=C2S1	-1.0	79.4*	0.8	4.0
COc1cc(/C=N/Nc2nc3c(c(=O)[nH]c(=O)n3C)n2CC(C)O)ccc1O (stereo not drawn)	-0.1	7.4	-1.8	-0.3
CCCC(=O)NC(c1ccc(OC)cc1)c1c(O)ccc2ccccc12 (stereo not drawn)	-0.2	-14.6	0.1	44.5*
COc1ccc(-c2cn3cc(C)ccc3n2)cc1	-0.1	-3.5	-7.8	82.0*
NC(=O)c1ccccc1Nc1cc(NC(=O)Cc2ccc(F)c(F)c2)ncc1F	0.0	-3.8	1.3	14.8
COc1ccc(-n2nc(C(=O)NCc3ccc(F)cc3)c3ccccc3c2=O)cc1	-0.2	13.0	1.8	4.6
COCCOC(=O)C1=C(C)N=C2SCCC(=O)N2C1c1ccc(OC(C)=O)c(OC)c1 (stereo not drawn)	0.1	8.1	-0.8	0.0
CC1CCCCC1NC(=O)Cn1c(=S)[nH]c2ccccc2c1=O (stereo not drawn)	-0.1	7.6	1.3	-2.0
CC(C)Oc1ccccc1/C=C1/SC(N2CCCC2)=NC1=O	0.1	-6.0	-2.2	38.1*
C=CCn1c(SCc2c(C)noc2C)nc2scc(C3CC3)c2c1=O	0.0	-1.0	0.7	50.2*
CCOc1ccccc1N=CC1=C(O)CC(C)(C)CC1=O	-0.1	0.9	0.0	7.8
O=C1c2ccccc2C(=O)c2c(O)c(O)cc(O)c21	-0.3	30.0	-0.1	-0.5
O=C(Nc1c(F)cccc1F)c1ccccc1Cl	-0.1	13.2	-0.8	-21.9
CCN(CC)C(=S)SCc1cn2cccc(C)c2n1	0.1	-3.3	1.3	-12.0
CCOC(=O)C1=C(CC)NC2=C(C(=O)CC(C)(C)C2)C1c1cc2c(cc1[N+](=O)[O-])OCO2 (stereo not drawn)	-0.3	10.4	-0.1	3.2
O=C(Nc1ccccn1)c1cc2ccccc2o1	-0.2	10.8	-9.6	70.5*
Cc1ccccc1Nc1nc(Cl)nc(Nc2ccccc2C)n1	-0.2	4.8	0.8	44.9*
O=C1CCC(NS(=O)(=O)c2ccc(Cl)cc2)C(=O)N1 (stereo not drawn)	0.1	0.3	1.1	-0.8
O=C(CC12CC3CC(CC(Br)(C3)C1)C2)OCC(=O)c1ccccc1	0.0	2.1	2.8	66.9*
Nc1nccc(-c2ccc3nc(C4COc5ccc(C(=O)NCCc6cccs6)cc5C4)[nH]c3c2)n1 (stereo not drawn)	23.8*	-8.5	-1.4	20.5
CC(C)(C)c1ccc(-c2nc3ccccc3c(=O)n2NC(=O)c2cccnc2)cc1	-0.1	9.9	1.0	83.5*
CCc1cccc(NC(=O)Nc2ccccc2)c1	0.6	-8.9	-0.3	-82.7
